60 molecules from PubChem BioAssay AID588726 (The Scripps Research Institute Molecular Screening Center, 2011) can be followed below.

Screen size: about 360,000 compounds; about 8,200 (2.3%) were called active. The entries come from a sample that favours actives as a whole. Unmarked numbers belong to inactive results. No stated cut-off is given here; in the data, active means inhibition above about 27%; inactive means the rest.

In the experiment the target is Fructose-bisphosphate aldolase (Mycobacterium tuberculosis (strain ATCC 25618 / H37Rv)) (UniProt P9WQA3). Briefly: Mtb FBA enzyme inhibitors, primary screen, biochemical, fluorescence, strain H37Rv (AID 588726).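 Further: 0% = vehicle and 100% = reference inhibitor.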 The note with it: purified M. tuberculosis FBA, fluorescence read-out, at 1 µM, hits give high values.
Fructose-bisphosphate aldolase (Mycobacterium tuberculosis (strain ATCC 25618 / H37Rv)), sequence (P9WQA3 whole entry, looked up): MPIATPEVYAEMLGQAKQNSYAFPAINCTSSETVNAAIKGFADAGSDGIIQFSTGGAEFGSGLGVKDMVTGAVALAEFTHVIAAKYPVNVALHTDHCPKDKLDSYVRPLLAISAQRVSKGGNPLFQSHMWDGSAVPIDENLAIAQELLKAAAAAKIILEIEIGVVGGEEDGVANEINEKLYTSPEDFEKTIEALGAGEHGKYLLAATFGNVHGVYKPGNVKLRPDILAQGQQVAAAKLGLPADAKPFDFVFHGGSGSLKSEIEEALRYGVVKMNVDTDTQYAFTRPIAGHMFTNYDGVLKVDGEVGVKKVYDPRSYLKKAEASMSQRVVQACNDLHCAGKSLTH
One may read the inhibition as the change of the read-out against control, counted positive when it falls. Turning to `O=C(CN(Cc1ccc(Br)cc1)S(=O)(=O)c1ccccc1)NCc1ccncc1`, the inhibition is 3.05%.

With `N#Cc1c(C(F)(F)F)cc(-c2cccs2)nc1N1CCCCC1`, the inhibition was 11%.

With `O=C(NCc1cccs1)c1cc(-c2ccccn2)nc2ccc(Br)cc12`, the inhibition was 1.48%.

Regarding `CC(=O)Nc1cccc(-c2ccnc3c2CC(C)(C(=O)NCc2ccccc2)O3)c1` (stereo not given), the inhibition is 1.41%.

For `O=C(NC(=S)Nc1ccccc1C(=O)O)c1ccc(-c2ccc(Br)cc2)o1`, the inhibition was 10.4%.

In the case of `CCOC(=O)NN1C(=O)c2ccccc2NC1c1cccc(O)c1` (stereo not given), the inhibition was 31.7% (active).

For `CCCNC(=S)NC1CC2CCCC(C1)N2CC(C)C` (stereo not given), the inhibition was 0.49%.

As to `CC(=O)C(C)n1cnc2scc(-c3ccc(C)cc3)c2c1=O` (stereo not given), the inhibition was -0.72%.

With `Clc1ccc2c(c1)C1=C(C(c3ccncc3)O2)C(c2ccc(Br)cc2)n2ncnc2N1` (stereo not given), the inhibition is 1.95%.

For the molecule `CC(C)(C)C(=O)NC1CC2CCCC(C1)N2C(=O)Nc1ccccc1F` (stereo not given), the inhibition is -0.96%.

As for `COc1ccc(NC(=O)CN(C)C(=O)c2cc(-c3ccc(C)o3)nc3ccccc23)cc1`, the inhibition was 71.2% (active).

In the case of `O=C(CCCN1C(=O)c2cccc3cccc(c23)C1=O)N1CCN(Cc2ccc3c(c2)OCO3)CC1`, the inhibition was 10.2%.

As for `Cc1ccc(C(=O)OC(C)CN2CCOCC2)cc1` (stereo not given), the inhibition is -3.53%.

Turning to `Cc1cc(N=Nc2ccc3ccccc3c2)ccc1O`, the inhibition was -3.13%.

With `Cc1nc(COc2cc3oc(=O)cc(C)c3cc2Cl)cs1`, the inhibition was 27.6% (active).

Take `Cn1c(=O)c2c(SCC(=O)NCC3CCCO3)nc(CC(C)(C)C)nc2n(C)c1=O` (stereo not given): the inhibition was -0.73%.

In the case of `COc1cc2c(-c3ccc4c(c3)OCO4)c(-c3ccsc3)oc(=O)c2cc1OC`, the inhibition was 2.51%.

Regarding `Nc1ccc2c(c1)C(O)c1ccc(Cl)cc1-2` (stereo not given), the inhibition was 0.95%.

With `CC(=O)N1N=C(c2ccccc2)OC1c1cccnc1` (stereo not given), the inhibition was -0.2%.

`O=C(NCC(c1cccs1)N1CCOCC1)c1cc(-c2ccccn2)nc2ccccc12` (stereo not given): the inhibition was 5.77%.

In the case of `COc1cc2[nH]c(=O)n(CCC(=O)NC3CCN(Cc4ccccc4)CC3)c(=O)c2cc1OC`, the inhibition was 5.35%.

Take `Cc1ccc(-n2nc(-c3ccco3)cc2C(=O)NCc2cccnc2)cc1`: the inhibition is -1.53%.

On to `COc1ccccc1-c1oc2ccccc2c1C#CCCCCO`, for which the inhibition is 30.8% (active).

`O=C(CN(C(=O)c1csnn1)c1ccc(Br)cc1)NC1CCCC1`: the inhibition is 2.14%.

Take `COC(=O)C1=CN(C)C=C(C(=O)OC)C1c1ccc(Cl)cc1Cl`: the inhibition was 12.4%.

Consider `O=C(NCc1ccccc1)c1ccc(CNc2c(N3CCCC3)c(=O)c2=O)cc1`, for which the inhibition was 4.44%.

For the molecule `C#Cc1ccc(NC(=O)C2(C)CCN2C(=O)Cc2ccc(-c3ccccc3)cc2)cc1` (stereo not given), the inhibition was -1.12%.

For the molecule `CN(C)Cc1c(O)ccc2c(=O)c(-c3ccccc3Cl)coc12`, the inhibition is 96.3% (active).

For the molecule `CC(C)OC(=O)c1ccc(COc2ccc3ccc(=O)oc3c2)o1`, the inhibition is 17.9%.

As to `O=C1CC2(CCCC2)Oc2ccc(Cl)cc21`, the inhibition was 2.17%.

As for `CC1CC2=C(CC1/C=N/NC(N)=S)C(C)(C)CCC2` (stereo not given), the inhibition is -2.62%.

As to `CC(C)COP(=O)(c1ccc(N(C)C)cc1)C(Nc1ccccc1)c1cccnc1` (stereo not given), the inhibition was 6.04%.

`COc1cccc(NC(=O)COc2cc(C)cc3oc(=O)cc(C)c23)c1`: the inhibition is 7.86%.

In the case of `Fc1ccc(COc2cccc(-c3n[nH]c(=S)o3)c2)cc1`, the inhibition is 29.4% (active).

As to `O=C1c2ccccc2-c2ccccc2NC1O` (stereo not given), the inhibition is -1.24%.

With `O=C(c1ccccc1Cl)N(Cc1ccccc1F)N1C(=O)CCCC1=O`, the inhibition is -2.23%.

Consider `CCN(c1cccc(C)c1)S(=O)(=O)c1ccc(-c2coc(C)n2)cc1`, for which the inhibition was 3.59%.

For `CCOC(=O)N1CCN(C(=O)c2n[nH]c(=O)c3ccccc23)CC1`, the inhibition was -0.89%.

As for `COC(=O)c1cc(C(=O)NC(C)C2CC3CCC2C3)cc([N+](=O)[O-])c1` (stereo not given), the inhibition is 6.2%.

Consider `Cc1ccc(Cn2c(C)nc3c(c2=O)c2nc4ccccc4nc2n3Cc2ccco2)cc1`, for which the inhibition is 47.6% (active).

As to `O=C(Nc1nnc(C2CC2)s1)c1ccccn1`, the inhibition was 2.11%.

Turning to `CN(C)Cc1c(O)ccc2occ(C(O)c3ccccc3)c12` (stereo not given), the inhibition is 6.31%.

With `COC(=O)c1c(-c2ccsc2)oc2ccc(-c3cc(OC)c(OC)c(OC)c3)cc12`, the inhibition is 27.6% (active).

As to `COc1ccc2c(c1OC)C(=O)N(c1ccc(O)cc1)C2`, the inhibition is -2.29%.

For the molecule `CCOC(=O)[C@@H]1[C@H]2COc3cc(OC)ccc3[C@H]2N2C(=O)N(c3ccc(F)cc3)C(=O)[C@]12C`, the inhibition is 0.06%.

On to `Cc1nc(SCC(=O)N2CCc3ccccc3C2)c2c(C)c(C)sc2n1`, for which the inhibition is 0.74%.

Turning to `CS(=O)(=O)N(CC(=O)N1CCCC1)Cc1ccccc1`, the inhibition was 1.15%.

For the molecule `CC(C)Cn1c(N)c(C(=O)NCc2cccs2)c2nc3ccccc3nc21`, the inhibition is 48.5% (active).

As for `CCN(C(=O)c1cc([N+](=O)[O-])ccc1NCc1cccnc1)c1ccccc1`, the inhibition is 2.57%.

Consider `CCOc1ccc2nc(Nc3nc4ccc(NC(C)=O)cc4s3)sc2c1`, for which the inhibition is 44.8% (active).

On to `COc1cccc(C(=O)N/N=C(\C)c2cccc(NC(=O)c3ccc(F)cc3)c2)c1OC`, for which the inhibition was -1.27%.

With `COCCCn1c(C(=O)NC2CCCCC2)cc2c(=O)n3cccc(C)c3nc21`, the inhibition was 37.6% (active).

`CCCSc1nc2c(c(=O)n(C)c(=O)n2C)n1Cc1ccc(C)cc1`: the inhibition is 1.01%.

In the case of `COc1ccc2[nH]c3c(C)c4cc[n+](C)cc4c(C)c3c2c1`, the inhibition was -3.24%.

In the case of `O=c1onc(-c2cccs2)n1Cc1ccccc1`, the inhibition is 1.37%.

Consider `Cc1noc(C)c1S(=O)(=O)N(C)C[C@H]1Oc2c(NC(=O)Nc3ccc4c(c3)OCO4)cccc2C(=O)N([C@H](C)CO)C[C@@H]1C`, for which the inhibition is -0.42%.

On to `COc1cccc(NC(=O)CN(C)C(=O)c2cc(Cl)nc3ccccc23)c1`, for which the inhibition was 2.95%.

Take `Cc1cccc(N(C)C(=O)c2cc3c(=O)[nH]c4ccc(C)cc4c3s2)c1`: the inhibition is 2.59%.

On to `CCN(CC(=O)NCCc1ccccc1)S(=O)(=O)c1ccc(C)cc1`, for which the inhibition is -0.83%.

`CCCS(=O)(=O)Nc1c(C(=O)O)[nH]c2ccccc12`: the inhibition was 38.6% (active).
